Experimental data: ChEMBL document CHEMBL1961873, “Compounds: GSK PKIS; Assays: Nanosyn kinase panel” (2012)

What was measured:
[1] = biological target: Mitogen-activated protein kinase kinase kinase kinase 4 (Homo sapiens) (UniProt O95819); conditions: at 1 µM;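 note: reported figure is an averaged inhibition value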
[2] = biological target: Dual specificity mitogen-activated protein kinase kinase 1 (Homo sapiens) (UniProt Q02750); conditions: at 0.1 µM
[3] = biological target: Dual specificity mitogen-activated protein kinase kinase 1 (Homo sapiens) (UniProt Q02750); conditions: at 1 µM
[4] = biological target: Misshapen-like kinase 1 (Homo sapiens) (UniProt Q8N4C8); conditions: at 0.1 µM
[5] = biological target: Misshapen-like kinase 1 (Homo sapiens) (UniProt Q8N4C8); conditions: at 1 µM
[6] = biological target: T1, Serine/threonine-protein kinase 4 (Homo sapiens) (UniProt Q13043); conditions: at 0.1 µM
T1 sequence (whole entry): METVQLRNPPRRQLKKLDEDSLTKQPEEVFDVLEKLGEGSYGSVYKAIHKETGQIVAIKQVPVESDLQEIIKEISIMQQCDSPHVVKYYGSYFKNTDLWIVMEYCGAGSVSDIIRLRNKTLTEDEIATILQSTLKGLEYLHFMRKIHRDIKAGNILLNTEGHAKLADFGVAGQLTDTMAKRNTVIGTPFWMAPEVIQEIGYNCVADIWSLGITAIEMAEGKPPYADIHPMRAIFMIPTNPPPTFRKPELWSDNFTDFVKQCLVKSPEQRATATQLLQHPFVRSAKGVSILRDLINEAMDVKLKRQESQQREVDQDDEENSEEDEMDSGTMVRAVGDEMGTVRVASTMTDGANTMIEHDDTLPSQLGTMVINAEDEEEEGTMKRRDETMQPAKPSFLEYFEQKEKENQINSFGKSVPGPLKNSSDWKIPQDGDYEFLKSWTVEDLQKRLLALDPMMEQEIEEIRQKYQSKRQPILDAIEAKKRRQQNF

[7] = biological target: T1, Serine/threonine-protein kinase 4 (Homo sapiens); conditions: at 1 µM
[8] = biological target: T2, Serine/threonine-protein kinase 3 (Homo sapiens) (UniProt Q13188); conditions: at 0.1 µM
T2 sequence (whole entry): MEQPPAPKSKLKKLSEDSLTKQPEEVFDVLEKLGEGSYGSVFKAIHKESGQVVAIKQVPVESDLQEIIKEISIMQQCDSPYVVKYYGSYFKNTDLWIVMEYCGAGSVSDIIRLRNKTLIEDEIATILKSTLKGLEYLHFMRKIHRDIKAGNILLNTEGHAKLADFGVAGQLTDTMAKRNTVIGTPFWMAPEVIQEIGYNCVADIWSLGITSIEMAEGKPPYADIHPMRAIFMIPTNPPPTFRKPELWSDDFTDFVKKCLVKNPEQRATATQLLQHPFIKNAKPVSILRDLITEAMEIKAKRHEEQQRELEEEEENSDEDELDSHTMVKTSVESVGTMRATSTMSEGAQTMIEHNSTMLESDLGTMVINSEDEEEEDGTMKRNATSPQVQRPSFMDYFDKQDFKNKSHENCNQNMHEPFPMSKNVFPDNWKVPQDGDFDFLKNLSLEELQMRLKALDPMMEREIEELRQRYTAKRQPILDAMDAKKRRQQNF

[9] = biological target: T2, Serine/threonine-protein kinase 3 (Homo sapiens); conditions: at 1 µM
[10] = biological target: Serine/threonine-protein kinase 26 (Homo sapiens) (UniProt Q9P289); conditions: at 0.1 µM
[11] = biological target: Serine/threonine-protein kinase 26 (Homo sapiens) (UniProt Q9P289); conditions: at 1 µM
[12] = biological target: Serine/threonine-protein kinase PAK 1 (Homo sapiens) (UniProt Q13153); conditions: at 0.1 µM
[13] = biological target: Serine/threonine-protein kinase PAK 1 (Homo sapiens) (UniProt Q13153); conditions: at 1 µM
[14] = biological target: Serine/threonine-protein kinase PAK 2 (Homo sapiens) (UniProt Q13177); conditions: at 0.1 µM
[15] = biological target: Serine/threonine-protein kinase PAK 2 (Homo sapiens) (UniProt Q13177); conditions: at 1 µM
[16] = biological target: Serine/threonine-protein kinase PAK 3 (Homo sapiens) (UniProt O75914); conditions: at 0.1 µM
[17] = biological target: Serine/threonine-protein kinase PAK 3 (Homo sapiens) (UniProt O75914); conditions: at 1 µM
[18] = biological target: Serine/threonine-protein kinase PAK 5 (Homo sapiens) (UniProt Q9P286); conditions: at 0.1 µM
[19] = biological target: Serine/threonine-protein kinase PAK 5 (Homo sapiens) (UniProt Q9P286); conditions: at 1 µM
[20] = biological target: Serine/threonine-protein kinase PAK 6 (Homo sapiens) (UniProt Q9NQU5); conditions: at 0.1 µM;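 note: mean PAK6 inhibition reported from the GSK PKIS screen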
Sequence of Serine/threonine-protein kinase PAK 6 (Homo sapiens) (Q9NQU5 whole entry, looked up): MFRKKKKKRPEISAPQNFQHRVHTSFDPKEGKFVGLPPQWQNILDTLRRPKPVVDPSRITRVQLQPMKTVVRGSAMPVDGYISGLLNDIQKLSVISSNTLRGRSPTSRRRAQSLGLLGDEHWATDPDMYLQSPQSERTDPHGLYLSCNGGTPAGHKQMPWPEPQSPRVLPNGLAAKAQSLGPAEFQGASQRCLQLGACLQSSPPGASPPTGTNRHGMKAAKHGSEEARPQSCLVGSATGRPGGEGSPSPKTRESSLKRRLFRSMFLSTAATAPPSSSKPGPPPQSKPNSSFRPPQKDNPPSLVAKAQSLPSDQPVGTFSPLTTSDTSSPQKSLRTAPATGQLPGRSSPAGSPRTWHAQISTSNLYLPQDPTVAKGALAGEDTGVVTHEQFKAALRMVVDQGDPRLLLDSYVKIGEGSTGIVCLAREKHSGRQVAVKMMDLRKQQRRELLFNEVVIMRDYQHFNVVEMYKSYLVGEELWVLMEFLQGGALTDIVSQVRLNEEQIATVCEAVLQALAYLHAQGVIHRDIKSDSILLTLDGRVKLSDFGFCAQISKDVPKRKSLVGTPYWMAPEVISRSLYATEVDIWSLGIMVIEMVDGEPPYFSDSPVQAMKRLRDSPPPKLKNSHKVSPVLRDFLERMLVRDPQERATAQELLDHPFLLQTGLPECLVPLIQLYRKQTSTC

Sequence of Serine/threonine-protein kinase PAK 2 (Homo sapiens) (Q13177 whole entry): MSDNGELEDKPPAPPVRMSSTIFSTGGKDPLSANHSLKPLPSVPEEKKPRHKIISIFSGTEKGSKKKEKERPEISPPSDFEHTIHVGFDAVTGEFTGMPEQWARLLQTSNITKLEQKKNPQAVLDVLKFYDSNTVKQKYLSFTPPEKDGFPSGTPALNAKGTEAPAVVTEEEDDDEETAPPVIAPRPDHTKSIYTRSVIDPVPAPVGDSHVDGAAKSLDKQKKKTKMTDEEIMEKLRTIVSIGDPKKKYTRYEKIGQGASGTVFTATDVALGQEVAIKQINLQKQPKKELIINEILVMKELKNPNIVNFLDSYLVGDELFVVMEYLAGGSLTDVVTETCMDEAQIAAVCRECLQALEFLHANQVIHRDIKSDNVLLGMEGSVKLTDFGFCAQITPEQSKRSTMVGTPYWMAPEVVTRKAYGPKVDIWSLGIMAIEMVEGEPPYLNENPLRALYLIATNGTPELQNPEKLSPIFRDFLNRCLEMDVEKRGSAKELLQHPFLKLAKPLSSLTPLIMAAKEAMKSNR
Sequence of Dual specificity mitogen-activated protein kinase kinase 1 (Homo sapiens) (Q02750 whole entry): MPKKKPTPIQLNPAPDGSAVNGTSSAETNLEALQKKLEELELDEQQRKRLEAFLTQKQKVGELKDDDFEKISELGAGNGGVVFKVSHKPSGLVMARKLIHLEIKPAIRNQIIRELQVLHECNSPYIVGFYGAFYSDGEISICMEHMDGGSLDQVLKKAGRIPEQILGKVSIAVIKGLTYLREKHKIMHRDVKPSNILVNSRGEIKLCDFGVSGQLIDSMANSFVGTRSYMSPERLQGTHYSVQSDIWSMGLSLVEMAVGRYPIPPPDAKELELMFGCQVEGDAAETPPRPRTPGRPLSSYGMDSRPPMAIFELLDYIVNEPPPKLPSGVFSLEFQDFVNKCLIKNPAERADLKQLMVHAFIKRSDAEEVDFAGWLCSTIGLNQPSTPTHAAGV
Sequence of Serine/threonine-protein kinase PAK 5 (Homo sapiens) (Q9P286 whole entry, looked up): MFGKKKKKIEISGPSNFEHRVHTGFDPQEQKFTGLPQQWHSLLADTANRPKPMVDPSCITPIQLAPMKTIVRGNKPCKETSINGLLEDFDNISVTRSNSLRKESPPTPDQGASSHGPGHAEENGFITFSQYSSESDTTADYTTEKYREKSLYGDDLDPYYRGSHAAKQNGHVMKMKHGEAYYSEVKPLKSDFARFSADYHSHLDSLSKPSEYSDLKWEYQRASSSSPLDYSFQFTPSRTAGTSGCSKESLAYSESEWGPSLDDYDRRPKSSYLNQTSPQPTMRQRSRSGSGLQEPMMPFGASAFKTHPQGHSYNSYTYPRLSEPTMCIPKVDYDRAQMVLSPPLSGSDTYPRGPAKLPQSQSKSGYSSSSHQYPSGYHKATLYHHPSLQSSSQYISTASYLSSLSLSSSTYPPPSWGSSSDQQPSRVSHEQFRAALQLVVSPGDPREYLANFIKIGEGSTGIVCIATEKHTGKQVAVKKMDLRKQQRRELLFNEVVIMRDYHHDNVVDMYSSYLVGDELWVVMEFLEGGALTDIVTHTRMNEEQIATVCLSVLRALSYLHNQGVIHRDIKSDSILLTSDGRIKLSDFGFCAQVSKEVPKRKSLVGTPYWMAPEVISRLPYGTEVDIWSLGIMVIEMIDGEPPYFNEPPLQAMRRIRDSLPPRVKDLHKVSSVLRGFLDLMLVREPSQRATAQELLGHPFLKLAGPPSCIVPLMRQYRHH
Sequence of Serine/threonine-protein kinase 26 (Homo sapiens) (Q9P289 2-416 limits assumed): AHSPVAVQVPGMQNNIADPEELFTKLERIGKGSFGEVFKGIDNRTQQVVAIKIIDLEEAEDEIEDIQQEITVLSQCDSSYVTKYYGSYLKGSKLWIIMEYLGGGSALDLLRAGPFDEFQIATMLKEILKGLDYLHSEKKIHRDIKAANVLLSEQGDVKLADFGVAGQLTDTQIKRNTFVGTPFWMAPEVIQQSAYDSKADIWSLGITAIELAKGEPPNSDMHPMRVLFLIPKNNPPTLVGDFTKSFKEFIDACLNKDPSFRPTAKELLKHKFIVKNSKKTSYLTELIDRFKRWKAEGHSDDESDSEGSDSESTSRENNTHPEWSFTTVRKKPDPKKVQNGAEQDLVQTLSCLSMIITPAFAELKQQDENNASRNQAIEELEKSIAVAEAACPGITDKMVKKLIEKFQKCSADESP
Sequence of Serine/threonine-protein kinase PAK 3 (Homo sapiens) (O75914 whole entry, looked up): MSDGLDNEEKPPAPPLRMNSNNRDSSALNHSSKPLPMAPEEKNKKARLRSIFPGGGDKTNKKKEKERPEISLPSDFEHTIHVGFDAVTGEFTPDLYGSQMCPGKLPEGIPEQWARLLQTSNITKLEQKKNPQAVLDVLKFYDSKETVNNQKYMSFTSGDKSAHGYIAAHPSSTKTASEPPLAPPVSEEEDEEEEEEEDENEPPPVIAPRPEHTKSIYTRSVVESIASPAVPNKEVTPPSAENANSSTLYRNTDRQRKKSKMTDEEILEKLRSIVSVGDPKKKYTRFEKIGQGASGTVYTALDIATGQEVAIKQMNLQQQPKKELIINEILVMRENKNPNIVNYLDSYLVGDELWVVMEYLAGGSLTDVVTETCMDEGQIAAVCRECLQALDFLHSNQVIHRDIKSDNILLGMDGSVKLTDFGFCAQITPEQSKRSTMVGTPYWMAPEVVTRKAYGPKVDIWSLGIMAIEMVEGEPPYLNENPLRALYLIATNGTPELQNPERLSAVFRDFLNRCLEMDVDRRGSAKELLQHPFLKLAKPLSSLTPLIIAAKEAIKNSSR
Sequence of Misshapen-like kinase 1 (Homo sapiens) (Q8N4C8 whole entry, looked up): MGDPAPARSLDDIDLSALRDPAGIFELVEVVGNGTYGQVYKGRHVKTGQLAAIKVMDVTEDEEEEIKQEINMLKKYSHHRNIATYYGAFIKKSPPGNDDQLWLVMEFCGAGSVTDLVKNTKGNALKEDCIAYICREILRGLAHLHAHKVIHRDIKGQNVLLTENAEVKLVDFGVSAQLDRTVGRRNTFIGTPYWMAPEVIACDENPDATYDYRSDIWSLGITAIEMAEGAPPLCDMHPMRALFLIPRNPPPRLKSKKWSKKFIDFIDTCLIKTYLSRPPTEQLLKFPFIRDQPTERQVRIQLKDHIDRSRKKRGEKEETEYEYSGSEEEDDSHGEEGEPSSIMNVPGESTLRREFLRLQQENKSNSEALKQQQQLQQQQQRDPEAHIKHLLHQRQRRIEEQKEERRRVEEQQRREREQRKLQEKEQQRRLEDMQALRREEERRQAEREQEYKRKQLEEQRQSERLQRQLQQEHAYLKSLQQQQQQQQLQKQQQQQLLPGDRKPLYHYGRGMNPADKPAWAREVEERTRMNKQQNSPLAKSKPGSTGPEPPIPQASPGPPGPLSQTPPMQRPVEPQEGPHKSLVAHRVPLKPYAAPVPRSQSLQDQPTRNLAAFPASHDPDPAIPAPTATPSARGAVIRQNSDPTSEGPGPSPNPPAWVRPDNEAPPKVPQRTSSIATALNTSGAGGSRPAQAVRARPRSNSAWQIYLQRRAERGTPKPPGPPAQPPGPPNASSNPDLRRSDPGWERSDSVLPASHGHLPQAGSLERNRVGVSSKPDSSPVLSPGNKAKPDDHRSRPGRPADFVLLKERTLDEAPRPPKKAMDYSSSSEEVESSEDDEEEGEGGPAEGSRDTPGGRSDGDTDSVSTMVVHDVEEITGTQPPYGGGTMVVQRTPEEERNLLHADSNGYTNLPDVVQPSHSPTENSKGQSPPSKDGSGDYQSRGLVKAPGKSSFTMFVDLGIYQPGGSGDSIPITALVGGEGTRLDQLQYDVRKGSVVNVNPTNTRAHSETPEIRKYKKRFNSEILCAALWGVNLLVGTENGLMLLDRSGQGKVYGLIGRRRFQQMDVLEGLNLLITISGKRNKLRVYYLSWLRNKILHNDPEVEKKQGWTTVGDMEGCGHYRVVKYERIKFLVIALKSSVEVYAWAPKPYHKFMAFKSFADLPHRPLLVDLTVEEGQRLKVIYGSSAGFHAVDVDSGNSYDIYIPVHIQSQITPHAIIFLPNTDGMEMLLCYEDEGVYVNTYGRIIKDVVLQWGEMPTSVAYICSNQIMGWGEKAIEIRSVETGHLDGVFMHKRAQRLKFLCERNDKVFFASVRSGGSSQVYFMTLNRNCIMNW

Row | Structure (SMILES) | inhibition [1] [%] | inhibition [2] [%] | inhibition [3] [%] | inhibition [4] [%] | inhibition [5] [%] | inhibition [6] [%] | inhibition [7] [%] | inhibition [8] [%] | inhibition [9] [%] | inhibition [10] [%] | inhibition [11] [%] | inhibition [12] [%] | inhibition [13] [%] | inhibition [14] [%] | inhibition [15] [%] | inhibition [16] [%] | inhibition [17] [%] | inhibition [18] [%] | inhibition [19] [%] | inhibition [20] [%]
1 | CCN(CC)Cc1ccc(Nc2nccc(-c3cnn4ncccc34)n2)cc1 | 20.4 | 3.09 | 13.1 | 5.68 | 17 | 1.35 | 15.9 | 5.43 | 9.79 | -1.89 | 0.74 | 5.45 | 9.08 | 1.19 | 3.41 | 4.82 | 6 | 1.9 | 5.43 | –
2 | O=C(Nc1n[nH]c2cc(-c3cc(F)ccc3F)ccc12)C1CC1 | 58.7 | 4.62 | 4.19 | 11.6 | 45.7 | 1.85 | 4.03 | 2.46 | 3.81 | -1.29 | -1.14 | 5.03 | 5.57 | 0.42 | 2.22 | 2.86 | 2.97 | 3.42 | -2.05 | 2.84
3 | CCS(=O)(=O)c1ccc(OC)c(Nc2ncc(-c3cccc(-c4ccccc4F)c3)o2)c1 | 7.49 | -1.1 | -0.23 | 1.27 | 6.72 | -0.24 | 0.6 | 0.7 | -0.3 | 0.48 | -0.27 | -2.19 | -0.96 | -1 | -0.6 | -0.65 | -0.27 | 6.6 | 2.9 | 12.3
4 | Clc1ccc(CNc2nccc(-c3cnn4ncccc34)n2)cc1 | 16.3 | 0.08 | 2.12 | 1.36 | 10.7 | 3.22 | 5.84 | 2.53 | 3.57 | -0.31 | 1.18 | -2.27 | -0.13 | 0.78 | 0.67 | -0.26 | 0.29 | 8.39 | 2.06 | –
5 | COc1cccc(-n2cnc3c(N/N=C/c4ccncc4)ncnc32)c1 | 16.9 | -0.13 | -0.71 | 2.27 | 16.9 | 3.6 | 7.14 | 4.46 | 7.42 | 0.98 | -2.88 | 2.37 | 1.58 | -1.03 | -0.99 | -1.14 | 0.31 | 6.09 | 10.8 | 5.99
6 | NS(=O)(=O)c1ccc(N/N=C2\C(=O)Nc3ccc(-c4cnco4)cc32)cc1 | 77.6 | 2.18 | 5.31 | 51.6 | 75.8 | 43.8 | 76.8 | 33.4 | 73.2 | 0.61 | 11.1 | 2.52 | 3.12 | 0.33 | 0.86 | 1.7 | 2.52 | 0.27 | -0.09 | –
7 | COc1ccc(-c2ccc3c(NC(=O)C4CC4)n[nH]c3n2)cc1 | 33 | 2.82 | 2.1 | 5.24 | 21.8 | 2.12 | 4.96 | 2.09 | 5.21 | -1.38 | 1.05 | 2.82 | 2.7 | -1.11 | -0.84 | 3.36 | 3.17 | -5.83 | -4.91 | 2.86
8 | CCc1cccc(CC)c1/C=C/c1cncc(C(=O)NC)c1 | 7.49 | 2.63 | 2.68 | 3.66 | 6.06 | 5.37 | 5.19 | 5.6 | 3.95 | -0.96 | -4.27 | 6.83 | 2.08 | 2.1 | 1.76 | 2.61 | 3.43 | 8.04 | -1.06 | -5.49
9 | N#Cc1ccc(Oc2nccc(-c3c(-c4ccc(F)cc4)ncn3C3CCNCC3)n2)cc1 | 5.64 | 4.35 | 3.84 | 6.9 | 7.67 | 3.35 | 4.07 | 5.75 | 4.78 | -1.67 | -2.91 | 7.47 | 7.87 | 1.65 | 2.68 | 4.55 | 4.04 | 2.41 | 0.4 | -4.78
10 | COc1ccc2cc(-c3c(-c4ccncc4)nc(-c4ccc(S(C)(=O)=O)cc4C)n3C)ccc2c1 | 14.8 | 6.08 | 4.97 | 6.31 | 13.9 | 2.82 | 8.72 | 4.72 | 12.6 | -0.63 | 2.09 | 9.36 | 10 | 2.04 | 2.16 | 5.62 | 4.99 | -1.89 | 3.62 | –
11 | COC(=O)Nc1nc2ccc(Sc3ccc(NC(=O)Nc4cc(C(F)(F)F)ccc4F)cc3)cc2[nH]1 | 7.12 | -0.42 | 0.12 | 0.07 | 0.67 | 2.61 | 3.26 | 2.16 | 1.83 | 1.18 | -1.61 | -1.15 | -1.32 | 10.8 | 0.18 | -0.08 | 0.83 | 6.86 | -2.02 | -4.57
12 | Fc1ccc(-c2ncn(C3CCNCC3)c2-c2ccnc(Oc3ccc(F)c(F)c3)n2)cc1 | 10.9 | 3.03 | 3.8 | 8.56 | 12 | 7.1 | 7.9 | 10.2 | 9.55 | 1.93 | 5.23 | 5.03 | 4.33 | 0.93 | 1.83 | 4.91 | 5.71 | 1.64 | 0.29 | –
13 | Fc1ccc(-c2ncn(C3CCNCC3)c2-c2ccnc(Oc3ccc4c(c3)OCO4)n2)cc1 | 7.72 | 4.99 | 8.82 | 5.95 | 12 | 4.76 | 8.51 | 6.72 | 10.8 | -1.94 | -0.15 | 6.43 | 8.06 | 2.45 | 2.56 | 6.04 | 6.56 | 1.45 | 2.03 | 1.43
14 | Fc1ccc(-c2c(-c3ccncc3)nc3n2CCS3)cc1 | 10.8 | 3.75 | 4.29 | 4.97 | 9.56 | 1.09 | 2.38 | 1.69 | 3.46 | -0.47 | 1.66 | 6.15 | -0.03 | -0.52 | 0.49 | 2.55 | 3.16 | 1.47 | 3.62 | 1.52
